# Assay outcomes: PubChem, National Center for Advancing Translational Sciences (NCATS)
# SW480 rerep: A quantitative high throughput screen for small molecules that induce DNA re-replication in SW480 colon adenocarcinoma cells. SW480 DNA re-replication, Hoechst DNA content imaging, 48 h. Potency, µM (series often up to 46.1 µM), without a hit: at the top dose re-replication activation, usual class: activators. hit rate 1.8% among 340,000. AID 624297, 2012; note: potency is the fitted concentration of half-maximal effect; % of control where 0% means no effect; nearly all actives have a fitted effect of over 55% in size
#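 SW480 cells exposed to compounds for 48 hr at 37 C, 5% CO2, then Hoechst-stained 40 min. Nuclear DNA content imaged by fluorescence scanning (405 nm excitation, 500-530 nm emission); re-replication scored as increased high-intensity nuclei.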
# ATXN viability: Viability Counterscreen for Primary qHTS for Inhibitors of ATXN expression | hit rate 0.49% among 400,000 | Potency, µM (series often up to 56.7 µM), most hits filed as cytotoxic | S2 cells (HEK-293 line with an ATXN2-luciferase reporter) viability, CellTiter-Fluor protease fluorescence, 24 h | AID 651635, 2014; note: potency is the fitted concentration of half-maximal effect; nearly all actives have a fitted effect of over 40% in size
# PINK1 modulator: A Quantitative High throughput Screen to Identify Chemical Modulators of PINK1 Expression. Potency, µM (titrated, usually from 76.6 µM), inactives show at the top dose activation (PINK1 increase), hits mostly activators. hit rate 0.2% among 410,000. PINK1 immunofluorescence, high-content cytometry, 24 h; active = well fitted activation curve with a large enough effect; inconclusive = small, poorly fitted or top-dose-only effect; cell line not stated here; note: potency is the fitted concentration of half-maximal effect; % of control where 0% means no effect; nearly all actives have a fitted effect of over 65% in size
#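 PINK1 protein level read as immunofluorescence by microplate cytometer in a fixed, stained stable cell line after 24 h exposure to five compound concentrations, with CCCP as control.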
# MCF10A rereplic: A quantitative high throughput screen for small molecules that induce DNA re-replication in MCF 10a normal breast cells; MCF 10A DNA re-replication, Hoechst nuclear intensity, 48 h; Potency, µM (highest dose often 46.1 µM), inactives show at the highest dose activity, positive = re-replication, hits mostly activators; hit rate 2.9% among 350,000; AID 624296, 2012; note: potency is the fitted concentration of half-maximal effect; % of control where 0% means no effect; nearly all actives have a fitted effect of over 50% in size
# IL1B secr inh: qHTS for Inhibitors of Inflammasome Signaling: IL-1-beta AlphaLISA Primary Screen; THP-1 LPS/ATP IL-1B secretion, AlphaLISA, 16 h; stronger effect = lower value; activity change, % at 57.5 µM; hit rate 4.7% among 360,000; AID 743279, 2014; in the data active = activity change below about -50%; inconclusive = mostly about -30% to -49%; note: % is set by controls: 0 for no effect and ±100 for the full control effect
#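 Secreted IL-1B measured by AlphaLISA bead assay after 16 h compound exposure of THP-1 cells; compounds (final up to 57.5 uM) added 1 h before LPS (250 ng/mL) and ATP (1.25 mM) stimulation; lower signal means less secretion.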
# ATXN2 expr inh: Primary qHTS for Inhibitors of ATXN expression | HEK-293 ATXN2-luciferase reporter, luminescence, 24 h | Potency, µM (doses to about 57 µM), inactives show at the highest dose activity change, negative = inhibition, usual class: inhibitors | hit rate 0.72% among 360,000 | AID 1745845, 2022; note: potency is the fitted concentration of half-maximal effect; % is set by controls: 0 for no effect and ±100 for the full control effect; nearly all actives have a fitted effect of over 55% in size
#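 qHTS (up to 57 uM final) was run with 24 h compound exposure of reporter cells at 37 °C. Each well was multiplexed: SteadyGlo luminescence measured ATXN2-luciferase expression after a fluorogenic Gly-Phe-AFC viability readout (25 uM final).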
# * hit, by the source's call; i = inactive; ? = inconclusive; . = no result given; [ ] = another dose, or the depositor's remark. Only some compounds are listed: those with a hit (about 7.1% of all), similar ones and a draw of the others. Unless noted, calls come from the whole dose curve; as a rule, active = well fitted curve in the direction sought with a large enough effect; inconclusive = small, poorly fitted or top-dose-only effect, or another doubt; inactive = no such curve, though single readings can be large; an effect the other way counts as inactive or inconclusive.
SMILES,SW480 rerep,ATXN viability,PINK1 modulator,MCF10A rereplic,IL1B secr inh,ATXN2 expr inh
O=C(O)CCc1ccc(-c2ccc(Cl)cc2)o1,?,i,0%[38.3 µM],21µM*,-3,13%
CN(CCCNC(=O)c1cc2c(=O)n(C)c3ccccc3c2s1)Cc1ccccc1,.,?,0%,.,.,-19%
CCOc1ccc(NC(=O)c2oc3ccccc3c2NC(=O)Cc2cccs2)cc1,.,?,9%,.,.,11%
CCOC(=O)N1CCN([N+]([O-])=NOc2cc(ON=[N+]([O-])N3CCN(C(=O)OCC)CC3)c([N+](=O)[O-])cc2[N+](=O)[O-])CC1,.,.,.,.,.,5%
Cc1csc2nc(COC(=O)c3ccccc3NC(=O)COc3ccccc3F)cc(=O)n12,.,.,0%,.,.,.
CCOC(=O)c1ccc(N2C(=O)c3n[nH]c(C)c3C2c2ccc(OC)cc2OC)cc1 (centres undefined),16%,i,-2%,?,-58*,-18%
COc1ccc(C2=Nc3ccc(OC(F)(F)F)cc3NC(c3cccnc3)=N2)cc1,.,?,5%,.,.,0%
O=C(CCCCC(=O)Nc1ccccc1Cl)Nc1ccccc1Cl,2.9µM*,i,3%,-1%,-8,.
Cc1ccc(S(=O)(=O)N2CCN(c3nc(-c4cnccn4)nc4ccccc34)CC2)cc1,.,.,3%,.,.,.
Cc1coc2cc3oc(=O)c(Cc4ccccc4)c(C)c3cc12,-9%,i,17%,5%,23,-4%
CN(C(=O)c1cc2c(=O)oc3ccccc3c2s1)c1ccc(F)cc1,.,i,7%,.,.,3%
O=C(O)c1cc([N+](=O)[O-])ccc1NCc1ccccc1,-12%,i,-1%,9%,-70*,-20%
CC(C)CCN(C(=S)Nc1cccc(F)c1)C1CCN(C(C)C)CC1,-6%,i,-1%,6%,-92*,.
COc1cccc(C2C(C(=O)Nc3ccccc3)=C(C)Nc3nc(-c4ccccc4)nn32)c1 (centres undefined),.,i,3%,.,.,-1%
C=CCNc1oc(/C=C/c2ccccc2)nc1C#N,21µM*,i,-4%[38.3 µM],8.2µM*,-9,57%
C=CCC[C@@H](Cc1ccc(F)cc1)C(=O)OC[C@H](Cc1c[nH]c2ccccc12)NC(=O)[C@H](CC=C)CC(=O)N(CCO)Cc1ccccc1,?,22µM*,1%,?,-7,-17%
CC(=O)OCC(=O)C1(O)CCC2C3CCC4=CC(=O)CCC4(C)C3C(O)CC21C (centres undefined),?,i,9%,-3%,?,1%
Cc1cccc(N2CCN(C(=S)Nc3ccc4nc5n(c(=O)c4c3)CCCCC5)CC2)c1C,?,i,3%,23µM*,8,-30%
Cc1cccc(Cn2ncc(Cl)c(Cl)c2=O)c1,5.8µM*,.,-11%[38.3 µM],13µM*,-102*,?
CCOc1ccccc1NC(=O)N(C)CCc1c(C)nn(CC)c1C,.,i,-1%,.,.,8%
CCc1ccc(NC2=CC(=O)CC(C)(C)C2)cc1,-2%,i,3%,-15%,-56*,-9%
Cc1cc(N2CCN(C(=O)c3ccco3)CC2)n2nc(-c3cccc(F)c3)cc2n1,?,i,-6%[38.3 µM],23µM*,-24,?
CC(=O)Nc1ccc(S(=O)(=O)Nc2cccc(-c3ccc(N4CCC(C)CC4)nn3)c2)cc1,.,?,2%,.,.,0%
OC1(c2ccc(Cl)cc2)CCNCC1,.,i,.,.,.,-18%
COc1ccccc1NC(=O)c1sc(-c2ccc(Cl)cc2)cc1N,.,.,12%,.,.,.
SMILES,SW480 rerep,ATXN viability,PINK1 modulator,MCF10A rereplic,IL1B secr inh,ATXN2 expr inh
N#CC1c2ccccc2C=CN1C(=O)N(c1ccccc1)c1ccccc1 (centres undefined),?,?,-2%,3.3µM*,-97*,?
CC1=C(C(=O)OCC2CCCCC2)C(c2ccc(Cl)cc2)CC(=O)N1 (centres undefined),.,i,2%,.,.,-30%
COc1ccc(/C=N/N=C/c2ccc(OC)c(O)c2)cc1O,4%,i,3%,19%,-11,3%
COCCCn1c(=O)/c(=C\c2ccccc2OC(F)F)s/c1=C(/C#N)C(=O)N1CCOCC1,2%,?,1%,21%,-69*,-20%
COC(=O)c1ccc2nc(-c3ccc(Cl)cc3)c(Cc3ccc(OC)cc3C)n2c1,.,i,1%,.,-5,31%
O=C(OCc1ccccc1)c1ccc(NCc2cc(O)ccc2O)cc1,?,.,-1%,?,-76*,10µM*
CN(Cc1ccco1)c1ncnc2ccc(-c3ccc4c(ccn4C)c3)cc12,3.7µM*,i,-1%,?,.,0%
O=[N+]([O-])c1ccc(O)c(N=Cc2sc3ccccc3c2O)c1,?,28µM*,4%,-33%,39,?
O=C(/C(=C/c1ccc(Cl)cc1)c1nc2ccccc2[nH]1)c1ccccc1,5.2µM*,.,-5%,6.5µM*,-101*,?
CCc1ccc2occ(CC(=O)Nc3ccc(OC)c(Cl)c3)c2c1,.,.,-1%,.,.,.
O=c1[nH]c(-c2ccccn2)nc2ccccc12,?,?,-1%,?,23,?
COC(=O)c1ccc(-c2cccc3c2OC(CNC(=O)c2ccc4c(c2)OCCO4)C3)nc1 (centres undefined),.,?,0%,.,.,.
CCOc1ccc(C(=O)N2CCc3cc(OC)c(OC)cc3C2COc2ccc3c(C)cc(=O)oc3c2)cc1OCC (centres undefined),.,i,0%,.,.,6%
COc1cc([N+](=O)[O-])cc(/C=N/NC(=O)C(C)Nc2ccccc2C)c1O (centres undefined),?,i,-1%,1.6µM*,1,?
OCCNc1nc(-c2cccnc2)nc2ccccc12,-5%,i,2%[38.3 µM],?,-21,-13%
Cn1c(=S)c2[nH]c(SCC3CCCO3)nc2n(C)c1=O (centres undefined),?,i,0%,3%,-88*,-25%
CN(C)CC(C)(C)CNC(=S)Nc1ccc(S(=O)(=O)N2CCOCC2)cc1,26µM*,i,4%,7%,0,0%
c1ccc(-c2nc(NCc3ccco3)c3oc4ccccc4c3n2)cc1,3%,i,-5%[38.3 µM],16µM*,15,11%
